Screening data from PubChem.
This is a sample that favours compounds with a hit; in the whole collection about 4.9% have one here.
HSF1 activator: increases HSF-1 driven luciferase reporter signal; NIH3T3-HGL HSF-1 luciferase reporter, MG132, 8 h; 100% = twice DMSO control signal; activation, % at 9 µM; hit rate 1.7% among 300,000; AID 504408;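 active = mean replicate activation of at least 50% with a set share of replicates each reaching 50%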;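 note: 0% = median of the neutral control wells and 100% = twice that signal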
dFosB activator: mouse delta FosB homodimer activation. purified delta FosB, TAMRA-CDK5 oligo fluorescence polarization; percent of positive-control signal above neutral wells. activation, % at 25 µM. hit rate 0.99% among 340,000;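 active = mean activation above about 17%, with every replicate also reaching it, limit read from the data, passing the limit was not always enough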
Platelet DG rel: modulates dense granule release in human platelets | human platelet-rich plasma, SFLLRN dense granule ATP release, luminescence | inhibition, %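 (compounds screened at 7.5 µM in platelet-rich plasma)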 | hit rate 0.22% among 300,000 | AID 1663;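 active = mean replicate score, as percent of positive control, at or above 50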
MPTP inh: blocks calcium-induced mitochondrial swelling | isolated mouse mitochondria, Ca2+ swelling absorbance, 30 min | inhibition, % at 10 µM | hit rate 1.4% among 360,000 | AID 602449;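 active = inhibition of 50% or more, scaled per plate between neutral and stimulator controls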;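 note: 0% = DMSO wells given calcium and 100% = 1 mM EGTA wells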
HSF1 inhib: HSF1 inhibition | AID 2098 | hit rate 0.77% among 300,000 | NIH3T3-HGL HSE-luciferase, MG132-induced, luminescence 8 h; active compounds read low | activity change, negative = inhibition, % at 7.5 µM (by protocol);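 active = more than half of replicate wells show activity change below -50%, luminescence cut by over half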;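 note: luciferase reports HSF-1 transcriptional activity via heat shock element; 0% = median of DMSO wells and -100% = zero luminescence signal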
HSP90 inh: blocks HSP90-mediated luciferase refolding in reticulocyte lysate; Rabbit reticulocyte lysate, luciferase refolding luminescence, 3 h; inhibition, % at 5.6 µM; hit rate 0.91% among 290,000; AID 1789;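 active = inhibition above the screen-wide mean plus 3 SD, computed separately per campaign, cut at about 16% in these data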;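 note: 0% = DMSO wells and 100% = 60 µM geldanamycin wells; inhibitors lower the luminescence because luciferase stays unfolded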
HSP90 confirm: confirmation of HSP90 inhibitors. hit rate 64% among 2,300. rabbit reticulocyte lysate, luciferase refolding luminescence, 3 h. inhibition, % at 5.9 µM. shares compounds with HSP90 inh; in the data active = inhibition above about 18%;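 note: 0% = vehicle wells and 100% = reference inhibitor wells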
FLuc counter: blocks native firefly luciferase in HSP90 counter-screen; shares compounds with HSP90 inh; purified native firefly luciferase, luminescence; inhibition, % at 5.9 µM; hit rate 48% among 2,300; AID 1847;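 active = inhibition above the mean inhibition of all tested sample wells plus 3 SD, cut at about 10% in these data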;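 note: 0% = DMSO with luciferase and 100% = wells lacking luciferase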
Target sequence (P08659 whole entry, looked up): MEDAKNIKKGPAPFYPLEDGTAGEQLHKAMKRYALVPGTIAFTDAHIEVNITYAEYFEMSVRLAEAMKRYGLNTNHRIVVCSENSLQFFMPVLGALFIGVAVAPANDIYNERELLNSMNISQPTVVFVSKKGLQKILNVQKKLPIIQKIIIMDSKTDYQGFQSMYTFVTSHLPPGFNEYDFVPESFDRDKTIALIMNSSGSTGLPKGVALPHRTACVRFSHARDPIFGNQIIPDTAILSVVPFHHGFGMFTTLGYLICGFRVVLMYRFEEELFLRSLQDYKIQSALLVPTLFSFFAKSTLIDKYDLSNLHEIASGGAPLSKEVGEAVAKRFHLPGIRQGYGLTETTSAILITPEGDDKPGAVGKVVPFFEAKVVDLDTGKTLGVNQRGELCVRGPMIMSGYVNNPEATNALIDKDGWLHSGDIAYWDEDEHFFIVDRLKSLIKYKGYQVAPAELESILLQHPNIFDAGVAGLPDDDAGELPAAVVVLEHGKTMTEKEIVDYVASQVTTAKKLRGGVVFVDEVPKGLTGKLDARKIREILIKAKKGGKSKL
An asterisk follows results filed as active; . = no result given.

SMILES	HSF1 activator	dFosB activator	Platelet DG rel	MPTP inh	HSF1 inhib	HSP90 inh	HSP90 confirm	FLuc counter
CC(=O)Nc1nnc(SCC(=O)NCc2ccc3c(c2)OCO3)s1	-10	10	-11	0	2	-1	.	.
N#CC(C#N)=c1ccc2c(c1)NC1(CCCCC1)N=2	8	-5	23	20	1	52*	7	1
CCN(CC)c1ccc2cc(-c3nc4ccccc4[nH]3)c(=O)oc2c1	-42	-7	9	0	-33	35*	68*	67*
Cc1c(OCc2ccc(C(=O)O)o2)ccc2c3c(c(=O)oc12)CCC3	-2	-13	8	0	-9	50*	63*	13*
Cc1nc(NC(=O)c2ccc(Cl)cc2)nc2cc3c(cc12)OCO3	17	9	6	-1	3	-6	.	.
N#CC1=C(N)Oc2n[nH]c(-c3cccs3)c2C1c1ccsc1 (configuration not stated)	-6	-2	-21	2	-1	21*	4	1
CC(C)S(=O)(=O)c1csc(C(=O)NNC(=O)Nc2ccccc2)c1Cl	-1	-4	-18	2	0	-2	.	.
CCCOc1ccc(-c2nnn(CC(=O)Nc3cccc(C(=O)OC)c3)n2)cc1	0	-3	0	7	9	.	.	.
Cc1cc(C)cc(Nc2ccc(C(=O)O)cc2N)c1	24	-10	-17	1	1	23*	1	-18
COc1ccccc1C(=O)Nc1nc2ccccc2s1	-90	-14	73*	0	-88*	91*	96*	93*
CCOc1cc(/C=N/Nc2cccc(C(=O)O)c2)ccc1OC(=O)c1ccccc1	-8	-7	-6	0	-5	37*	96*	32*
O=C(c1cn(-c2ccccc2)nc1-c1ccc(Br)cc1)N1CCOCC1	16	-9	-3	-1	-6	95*	1	-1
CC1CN(c2ccc([N+](=O)[O-])c(NCCOc3ccccc3)c2)CC(C)N1 (configuration not stated)	16	3	15	3	-1	1	.	.
O=C(NCCc1ccccc1F)c1ccc2c(c1)OCCO2	-79	-4	7	1	-75*	95*	98*	92*
O=C(Nc1ccc2c(c1)CCCN2C(=O)c1cccs1)c1ccccc1	33	3	6	-1	19	-3	.	.
CN1CCN(S(=O)(=O)c2ccc3c(c2)oc(=O)n3C)CC1	-8	1	9	0	-5	-5	.	.
N#C/C(=C\c1ccccc1[N+](=O)[O-])C(=O)NC1CCCCC1	9	-3	-2	-1	-1	-2	.	.
CC1(C)CC(=O)C2=C(C1)OC(N)=C(C#N)C2C#Cc1ccccc1 (configuration not stated)	78*	-19	6	0	22	8	.	.
Fc1ccccc1OCCSc1nnnn1-c1ccccc1	44	4	8	0	33	25*	29*	6
COc1ccc(C(=O)NNC(=O)C(=O)NC2CCCCC2)cc1	0	-4	-1	-1	7	19*	0	-1
N#CCc1ccc(NC(=O)/C=C/c2ccc([N+](=O)[O-])o2)cc1	-43	-7	25	1	-34	60*	9	-7
COc1ccccc1Nc1nc(-c2sc(NC(=O)c3cccc(Cl)c3)nc2C)cs1	-19	.	-14	.	-8	66*	61*	-11
CCCCCCCCCCCCCC(=O)NO	.	-2	.	2	.	.	.	.
CN(C)S(=O)(=O)c1cccc(-c2cn3cc(Cl)ccc3n2)c1	.	-15	-4	0	.	2	.	.
O=C(NCCc1ccc(Cl)cc1)c1ccc2c(c1)OCCO2	1	4	3	0	13	18*	27*	23*
SMILES	HSF1 activator	dFosB activator	Platelet DG rel	MPTP inh	HSF1 inhib	HSP90 inh	HSP90 confirm	FLuc counter
O=C(Nc1ccc2c(c1)CCC2)c1cnccn1	32	-1	15	1	16	-6	.	.
CCOC(=O)c1ccc(N[C@@H]2CCN3C(=O)c4ccccc4[C@@H]3C[C@H]2O)cc1	.	-4	.	-1	.	.	.	.
COc1ccc(C(=O)N[C@H](C(=O)N2CCN(c3ccccc3F)CC2)C(C)C)cc1	-5	-4	9	1	-3	-3	.	.
NS(=O)(=O)c1cccc(NC(=O)c2cc3ccccc3o2)c1	-3	-8	3	0	-5	0	.	.
COc1ccc2cc3cc(C(=O)N4CCCCCC4)oc3nc2c1	-5	-42	18	-1	-5	17*	40*	22*
O=C(NCCc1cccc(Cl)c1)c1ccc(OC2CCN(Cc3ccccn3)CC2)cc1	4	-5	-5	21	1	22*	19*	-6
Cc1ccc(NC(=O)CSc2nc3c([nH]c4ccccc43)c(=O)n2C)cc1	7	8	2	1	1	-1	.	.
COc1ccc(/C(O)=C2/C(=O)C(=O)N(c3ncccn3)C2c2ccc(C(C)(C)C)cc2)cc1 (configuration not stated)	13	.	-16	.	16	-1	.	.
CC(=O)Nc1cccc(-c2cc(-c3c(Cl)cccc3Cl)no2)c1	24	-6	-1	8	15	19*	-9	-12
CCOC(=O)c1sc2nc3c(cc2c1N)COC(C(C)C)C3 (configuration not stated)	-69	-2	2	0	-60*	25*	44*	41*
CCc1ccn2cc(-c3cc(-c4ccccc4)no3)nc2c1	-74	-21	29	1	-69*	82*	86*	84*
COc1ccc(-c2cn3cc(C)ccc3n2)cc1F	59*	-7	5	-2	24	48*	63*	58*
O=C(O)c1ccc(N=NN2CCCC2)cc1	-2	1	-2	-4	-13	10	.	.
Cc1ccc(-c2cc(C(=O)N/N=C/c3ccco3)[nH]n2)cc1	-4	2	7	-6	2	22*	19*	24*
Cc1ccsc1/C=C1\CCc2ccccc2C1=O	-14	2	64*	0	-8	31*	79*	71*
O=S(=O)(c1ccccc1)N1CCN(c2nnc(-c3ccccc3)c3ccccc23)CC1	-3	-2	-4	6	7	1	.	.
COc1ccc2nc(NC(=O)c3ccccc3F)sc2c1	41	4	16	1	29	18*	38*	31*
Cc1cc(C(=O)COC(=O)c2ccc(O)cc2)c(C)n1CC1CCCO1 (configuration not stated)	-21	-5	4	0	-11	32*	39*	43*
COc1ccc(/C(C)=N/NC(=O)CNC(=O)C(c2ccccc2)c2ccccc2)c(OC)c1	5	-1	3	0	-4	1	.	.
